The values that follow come from PubChem BioAssay (NCATS).

Inconclusive results are not listed. A call without a number means that no potency is given here. Activity calls are given as the source filed them. Calls come from the whole dose curve; as a rule, active = well fitted inhibition curve with a large enough effect; inconclusive = small, poorly fitted or top-dose-only effect; inactive = no such curve, though single readings can be large or run the other way.

The target in the test is Cytochrome P450 3A4 (Homo sapiens) (UniProt P08684). As to the kind of experiment: qHTS Assay for Inhibitors and Substrates of Cytochrome P450 3A4 (AID 884). Note: nearly all actives have a fitted effect of over 50% in size. The following applies: recombinant CYP3A4, Luciferin-PPXE luminescence; series mostly up to 57.1 µM. The essentials: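 Luminescent readout of luciferin produced by CYP3A4 (20 nM) dealkylation of Luciferin-PPXE, 25 uM (its KM). NADPH-driven reaction ran 60 min at RT after 10 min compound preincubation; data scaled to 57 uM ketoconazole as 100% inhibition.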
Chain of Cytochrome P450 3A4 (Homo sapiens) (P08684 whole entry, looked up): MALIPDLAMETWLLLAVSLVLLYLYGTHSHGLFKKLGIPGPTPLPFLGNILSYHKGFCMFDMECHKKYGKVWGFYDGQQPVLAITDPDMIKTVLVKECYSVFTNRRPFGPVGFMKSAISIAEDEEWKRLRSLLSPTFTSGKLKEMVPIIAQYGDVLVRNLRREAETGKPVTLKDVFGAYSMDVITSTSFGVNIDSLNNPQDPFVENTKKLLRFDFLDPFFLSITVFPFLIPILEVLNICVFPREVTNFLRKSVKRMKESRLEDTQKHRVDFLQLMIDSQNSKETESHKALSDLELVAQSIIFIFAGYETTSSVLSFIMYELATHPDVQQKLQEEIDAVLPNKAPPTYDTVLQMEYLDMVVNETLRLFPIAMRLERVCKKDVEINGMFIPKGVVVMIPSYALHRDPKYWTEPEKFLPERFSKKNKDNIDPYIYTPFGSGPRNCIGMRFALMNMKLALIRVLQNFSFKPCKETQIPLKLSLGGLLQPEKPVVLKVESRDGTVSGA
For orientation: In qHTS, concentration-response curves come from the screen itself.
As to `CC(C)(C#N)O[C@H]1OC(CO)C(O)C(O)C1O` (stereo not given in full), the Potency result is “inactive”.
In the case of `CC1CC2CC(=O)C3CCCN4CCCC2[C@]34C1` (stereo not given in full), the Potency entry was “inactive”.
Consider `CC1CC[C@]2(NC1)OC1CC3C4CC=C5CC(O)CC[C@@]5(C)C4CC[C@]3(C)C1C2C` (stereo not given in full), for which the Potency entry was “inactive”.
The result for `CNC(=O)Oc1cccc2c1OC(C)(C)C2` reads “inactive”; that for `NC(CO)Cc1ccccc1` (stereo not given), “inactive”; that for `O=C(O)c1nn(Cc2ccc(Cl)c(Cl)c2)c2ccccc12`, “inactive”.
As to `CNc1ccccc1C(=O)O`, the Potency entry is “inactive”.
`CC(N)C(O)c1ccc(O)c(O)c1` (stereo not given): the Potency entry is “inactive”.
As for `C[C@@]12CC(c3ccoc3)OC(=O)C1CC[C@@]1(C)C2C2C=C[C@@]1(O)C(=O)O2` (stereo not given in full), the Potency entry was “inactive”.
The result for `CC(=O)OC1C(=O)[C@]2(C)C(O)CC3OC[C@]3(OC(C)=O)C2[C@@H](OC(=O)c2ccccc2)[C@]2(O)CC(O)C(C)=C1C2(C)C` (stereo not given in full) reads “inactive”; that for `Cc1c(O)c(O)cc2c1CC=C1[C@]3(C)CC[C@]4(C)CC[C@@](C)(C(=O)O)CC4[C@]3(C)CC[C@]12C` (stereo not given in full), “inactive”; that for `N#C/C(=C\c1cccc(O)c1)C(=O)O`, “inactive”.
As for `CC(=O)C1CCC2C3CCC4CC(O)CCC4(C)C3CC(O)C12C` (stereo not given), the Potency entry is “inactive”.
The result for `COc1cc2c(cc1OC)[C@@H]1C(=O)c3ccc(O)c(CC=C(C)C)c3OC1CO2` (stereo not given in full) reads “inactive”.
Regarding `C[C@@]12CCC3C(CC[C@@H]4CC(O)CC[C@@]34C)C1CCC2O` (stereo not given in full), the Potency result is “inactive”.
The result for `CCC(C)C(=O)OC1C(O)C2C(CN3CC(C)CCC3[C@]2(C)O)C2C[C@]34O[C@@]5(O)C(OC(=O)C(C)(O)C(C)O)CCC3(C)C5C(OC(C)=O)C(OC(C)=O)C4[C@@]21O` (stereo not given in full) reads “inactive”; that for `N#CC(O[C@@H]1OC(COC2OC(CO)C(O)C(O)[C@@H]2O)C(O)C(O)C1O)c1ccccc1` (stereo not given in full), “inactive”; that for `CCN1C[C@@]2(OC(=O)c3ccccc3NC(C)=O)CCC(OC)[C@@]34C5CC6C(OC)C[C@@](O)(C(CC23)[C@@H]14)C5(O)C6OC` (stereo not given in full), “inactive”.
The result for `CCOC(=O)C1C(C=C(C)C)C1(C)C` (stereo not given) reads “inactive”; that for `FC(F)(F)c1cccc(N2CCNCC2)c1`, “inactive”.
Next, `CC(N)[C@@H](O)c1ccccc1` (stereo not given in full): “inactive”; `CC1C(=O)OC2C(O)C34C5OC(=O)[C@@]3(OC3OC(=O)[C@H](O)[C@]34C(C(C)(C)C)C5O)[C@]12O` (stereo not given in full): “inactive”.
As for `CC(=O)OC1CC[C@]2(C)C(CCC3C2CC[C@]2(C)C(C4=CC(=O)OC4)C(OC(C)=O)CC32O)C1` (stereo not given in full), the Potency entry is “inactive”.
Next, `C[C@]12CCC3C(C=CC4=CC(=O)CC[C@]43C)C1CC[C@]2(O)CCC(=O)O` (stereo not given in full): “inactive”; `CC1C(=O)OC2CCN3CC=C(COC(=O)[C@](C)(O)[C@]1(C)O)C23` (stereo not given in full): “inactive”.
The result for `C/C=C(/C)C(=O)OC1CC[C@]2(C)C3CCC4[C@]5(O)CC(O)[C@]6(O)C(CN7CC(C)CCC7[C@]6(C)O)[C@]5(O)C[C@@]42O[C@]13O` (stereo not given in full) reads “inactive”; that for `CC1O[C@@H](OC2CC[C@@]3(C=O)C4CC[C@]5(C)C(C6=CC(=O)OC6)CC[C@@]5(O)C4CC[C@]3(O)C2)C(O)C(O)C1O` (stereo not given in full), “inactive”.
Regarding `COc1ccc(/C=C/c2cc(O)cc(O)c2)cc1`, the Potency entry was “inactive”.
Regarding `CNC(Cc1c[nH]c2ccccc12)C(=O)O` (stereo not given), the Potency result was “inactive”.
On to `COC1C(O)C(C)O[C@H](OC2CC[C@@]3(C=O)C4CC[C@]5(C)C(C6=CC(=O)OC6)CC[C@@]5(O)C4CC[C@@H]3C2)C1O` (stereo not given in full), for which the Potency result is “inactive”.
As to `O=C(NC(=O)c1ccccc1Cl)Nc1ccc(OC(F)(F)F)cc1`, the Potency entry is “inactive”.
In the case of `CC(=O)OC1CC(OC(C)=O)[C@]2(C)C(CC(OC(C)=O)[C@]3(C)C2CC[C@@]2(C)C(c4ccoc4)C[C@H]4O[C@]432)C1(C)C` (stereo not given in full), the Potency entry is “inactive”.
Next, `CCC(N)C(O)c1ccc(O)c(O)c1` (stereo not given): “inactive”.
The result for `CC(=O)C1CC[C@H]2C3CC[C@@H]4CC(O)CC[C@@]4(C)C3CC[C@]12C` (stereo not given in full) reads “inactive”; that for `O=C(O)CCC1NCC2CC1CN1CCCCC21` (stereo not given), “inactive”; that for `CC1(C)N([O-])[N+](=O)C1(C)Br` (stereo not given), “inactive”.
Next, `COc1cc2c3cc1Oc1c(OC)c(OC)cc4c1C(Cc1cccc(c1)Oc1ccc(c(O)c1)CC3N(C)CC2)N(C)CC4` (stereo not given): “inactive”; `COC[C@]12CN(C=O)C3C4C(OC)C1[C@@]3(C1CC3(O)C(OC)C(O)C4(OC(C)=O)C1C3OC(=O)c1ccccc1)[C@@H](OC)CC2O` (stereo not given in full): “inactive”.
For the compound `COc1cc2c(c(OC)c1OC)-c1ccc(O)c(=O)cc1C(NC(C)=O)CC2` (stereo not given), the Potency result was “inactive”.
Next, `CN1C2CC3CC1C(O3)C2O` (stereo not given): “inactive”.
